Laboratory results: ChEMBL document CHEMBL3988442, “University of Dundee, Small-Polar-MMV Screening Library” (2021)
Several values for one entry are separate records, joined by “and”; a condition that tells them apart may be missing. Identical values can stand only once. For some assays here: Entries with a potency or affinity are not part of this list.

What was measured:
Design in all cases: scale not given: direction of the effect not stated beside the values
[1] = target: Protein translocase subunit SecA (Escherichia coli (strain K12)) (UniProt P10408); experiment: Assay to Identify E. coli SecA ATPase Inhibitors; type: functional; settings: 30 µM
Chain of Protein translocase subunit SecA (Escherichia coli (strain K12)) (P10408 whole entry): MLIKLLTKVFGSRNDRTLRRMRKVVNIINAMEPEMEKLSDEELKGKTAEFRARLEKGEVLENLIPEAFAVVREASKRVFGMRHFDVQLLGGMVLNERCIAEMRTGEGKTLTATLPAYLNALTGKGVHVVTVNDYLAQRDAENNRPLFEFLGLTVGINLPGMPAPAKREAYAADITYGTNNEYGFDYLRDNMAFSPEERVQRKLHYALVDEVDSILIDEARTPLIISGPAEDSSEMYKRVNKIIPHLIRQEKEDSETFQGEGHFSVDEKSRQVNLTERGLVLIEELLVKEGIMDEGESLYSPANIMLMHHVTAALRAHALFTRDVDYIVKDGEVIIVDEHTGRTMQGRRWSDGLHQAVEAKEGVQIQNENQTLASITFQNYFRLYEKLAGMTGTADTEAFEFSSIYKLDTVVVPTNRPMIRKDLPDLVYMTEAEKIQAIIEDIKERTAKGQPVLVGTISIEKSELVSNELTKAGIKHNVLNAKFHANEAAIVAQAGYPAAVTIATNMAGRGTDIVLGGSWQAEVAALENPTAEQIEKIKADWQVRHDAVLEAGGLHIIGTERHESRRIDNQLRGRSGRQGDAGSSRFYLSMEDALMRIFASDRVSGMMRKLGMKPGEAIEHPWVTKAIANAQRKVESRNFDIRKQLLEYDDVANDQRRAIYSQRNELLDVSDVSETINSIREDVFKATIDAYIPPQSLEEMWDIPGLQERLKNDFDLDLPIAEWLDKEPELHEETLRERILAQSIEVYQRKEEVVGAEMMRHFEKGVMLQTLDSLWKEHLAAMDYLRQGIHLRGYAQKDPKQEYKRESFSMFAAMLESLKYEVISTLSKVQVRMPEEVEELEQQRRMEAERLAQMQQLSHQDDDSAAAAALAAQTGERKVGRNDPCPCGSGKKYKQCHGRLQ

[2] = target: T1, Ubiquitin-activating enzyme e1, putative (Leishmania donovani (strain BPK282A1)) (UniProt E9BSI1); experiment: Leishmania donovani Ubiquitin Activating Enzyme (LdE1); type: functional; settings: 30 µM
T1 sequence (whole entry): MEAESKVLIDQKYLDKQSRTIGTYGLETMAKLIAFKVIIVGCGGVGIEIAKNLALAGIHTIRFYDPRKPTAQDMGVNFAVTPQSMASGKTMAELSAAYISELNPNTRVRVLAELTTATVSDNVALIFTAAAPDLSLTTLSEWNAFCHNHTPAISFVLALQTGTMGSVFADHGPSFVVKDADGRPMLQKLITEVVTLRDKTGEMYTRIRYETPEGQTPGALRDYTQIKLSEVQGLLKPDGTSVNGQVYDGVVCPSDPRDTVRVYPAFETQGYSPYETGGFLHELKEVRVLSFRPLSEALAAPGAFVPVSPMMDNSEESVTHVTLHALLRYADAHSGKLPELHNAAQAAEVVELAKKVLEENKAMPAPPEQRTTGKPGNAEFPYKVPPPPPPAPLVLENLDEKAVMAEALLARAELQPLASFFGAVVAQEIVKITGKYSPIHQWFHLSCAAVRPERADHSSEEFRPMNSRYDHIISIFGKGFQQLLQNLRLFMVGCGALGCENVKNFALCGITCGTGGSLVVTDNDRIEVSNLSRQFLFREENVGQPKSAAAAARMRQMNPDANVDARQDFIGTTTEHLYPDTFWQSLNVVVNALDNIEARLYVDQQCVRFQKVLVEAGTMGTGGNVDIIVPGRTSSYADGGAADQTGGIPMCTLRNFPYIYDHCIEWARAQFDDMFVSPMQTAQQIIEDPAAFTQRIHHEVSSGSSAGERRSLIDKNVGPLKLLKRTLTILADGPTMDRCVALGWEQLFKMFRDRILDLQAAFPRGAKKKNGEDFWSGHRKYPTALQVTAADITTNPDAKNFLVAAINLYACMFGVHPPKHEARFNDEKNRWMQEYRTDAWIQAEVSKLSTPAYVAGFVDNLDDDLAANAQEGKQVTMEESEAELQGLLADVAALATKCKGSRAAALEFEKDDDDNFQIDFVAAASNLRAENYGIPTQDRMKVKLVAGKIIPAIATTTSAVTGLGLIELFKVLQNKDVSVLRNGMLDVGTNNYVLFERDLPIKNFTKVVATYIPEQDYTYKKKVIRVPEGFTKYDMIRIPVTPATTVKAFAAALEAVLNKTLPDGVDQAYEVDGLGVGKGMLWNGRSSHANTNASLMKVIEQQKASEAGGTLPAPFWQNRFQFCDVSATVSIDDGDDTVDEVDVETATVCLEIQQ

[3] = target: Sialic acid-binding Ig-like lectin 9 (Homo sapiens) (UniProt Q9Y336); experiment: Hs-Siglec9 ALPHAscreen SOP 20170721; settings: 10 µM
Chain of Sialic acid-binding Ig-like lectin 9 (Homo sapiens) (Q9Y336 whole entry): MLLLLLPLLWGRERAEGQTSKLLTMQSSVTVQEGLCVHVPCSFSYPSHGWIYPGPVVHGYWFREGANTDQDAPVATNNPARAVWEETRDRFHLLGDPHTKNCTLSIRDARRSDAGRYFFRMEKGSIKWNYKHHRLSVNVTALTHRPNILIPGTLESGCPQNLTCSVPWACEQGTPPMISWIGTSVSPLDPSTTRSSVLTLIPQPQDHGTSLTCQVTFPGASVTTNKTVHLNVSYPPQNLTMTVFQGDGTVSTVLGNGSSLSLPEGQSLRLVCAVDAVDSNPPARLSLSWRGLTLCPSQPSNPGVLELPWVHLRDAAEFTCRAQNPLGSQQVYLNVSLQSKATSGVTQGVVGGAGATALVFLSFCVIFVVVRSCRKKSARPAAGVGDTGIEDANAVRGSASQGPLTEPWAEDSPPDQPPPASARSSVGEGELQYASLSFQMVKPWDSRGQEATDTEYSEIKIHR

[4] = system: Trypanosoma cruzi; experiment: Trypanosoma cruzi phosphomannomutase and mannose-1-phosphate guanylyltransferase assay; type: functional; settings: 10 µM
[5] = target: T2, Arginase-2, mitochondrial (Homo sapiens) (UniProt P78540); experiment: in vitro enzyme assay to detect the production of urea directly proportional to the activity of Arginase II; type: functional; further: in the data most compounds retested in dose-response had high values
T2 sequence (whole entry): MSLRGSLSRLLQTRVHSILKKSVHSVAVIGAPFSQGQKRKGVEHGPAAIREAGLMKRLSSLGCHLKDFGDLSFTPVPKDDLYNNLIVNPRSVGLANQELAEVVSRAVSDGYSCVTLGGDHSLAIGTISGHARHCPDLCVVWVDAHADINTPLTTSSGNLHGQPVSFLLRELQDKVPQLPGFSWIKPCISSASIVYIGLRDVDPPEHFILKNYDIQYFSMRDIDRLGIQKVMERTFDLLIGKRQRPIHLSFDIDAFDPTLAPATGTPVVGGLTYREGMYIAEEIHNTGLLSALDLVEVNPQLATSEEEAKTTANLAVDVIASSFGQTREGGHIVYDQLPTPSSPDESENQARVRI

[6] = target: T3, Proteasome subunit beta (Trypanosoma cruzi) (UniProt O96673); experiment: Trypanosoma cruzi proteasome chymotrypsin-like activity (TcProtChymo) assay.; further: in the data most compounds retested in dose-response had high values; type: functional; settings: 9.37 µM
T3 sequence (whole entry): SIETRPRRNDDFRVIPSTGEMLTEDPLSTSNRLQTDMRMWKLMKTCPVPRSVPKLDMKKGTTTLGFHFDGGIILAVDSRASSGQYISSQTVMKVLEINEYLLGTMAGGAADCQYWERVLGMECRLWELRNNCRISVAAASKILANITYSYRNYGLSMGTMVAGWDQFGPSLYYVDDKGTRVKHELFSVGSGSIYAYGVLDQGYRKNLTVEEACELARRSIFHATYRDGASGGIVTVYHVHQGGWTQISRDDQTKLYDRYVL

[7] = organism: Homo sapiens; experiment: To identify inhibition of the IFN signalling (Jak-Stat) pathway via expression of an eGFP reporter gene under the control of an IFN-stimulated response element (ISRE) containing MxA promoter.; type: functional; settings: 30 µM
[8] = target: T4, Tyrosyl-tRNA synthetase, putative (Trypanosoma cruzi (strain CL Brener)) (UniProt Q4DSP6); experiment: Trypanosoma cruzi tyrosyl tRNA synthetase (TcYRS) _High Tyrosine SOP; type: functional; settings: 30 µM; further: in the data most compounds retested in dose-response had high values
T4 sequence (whole entry): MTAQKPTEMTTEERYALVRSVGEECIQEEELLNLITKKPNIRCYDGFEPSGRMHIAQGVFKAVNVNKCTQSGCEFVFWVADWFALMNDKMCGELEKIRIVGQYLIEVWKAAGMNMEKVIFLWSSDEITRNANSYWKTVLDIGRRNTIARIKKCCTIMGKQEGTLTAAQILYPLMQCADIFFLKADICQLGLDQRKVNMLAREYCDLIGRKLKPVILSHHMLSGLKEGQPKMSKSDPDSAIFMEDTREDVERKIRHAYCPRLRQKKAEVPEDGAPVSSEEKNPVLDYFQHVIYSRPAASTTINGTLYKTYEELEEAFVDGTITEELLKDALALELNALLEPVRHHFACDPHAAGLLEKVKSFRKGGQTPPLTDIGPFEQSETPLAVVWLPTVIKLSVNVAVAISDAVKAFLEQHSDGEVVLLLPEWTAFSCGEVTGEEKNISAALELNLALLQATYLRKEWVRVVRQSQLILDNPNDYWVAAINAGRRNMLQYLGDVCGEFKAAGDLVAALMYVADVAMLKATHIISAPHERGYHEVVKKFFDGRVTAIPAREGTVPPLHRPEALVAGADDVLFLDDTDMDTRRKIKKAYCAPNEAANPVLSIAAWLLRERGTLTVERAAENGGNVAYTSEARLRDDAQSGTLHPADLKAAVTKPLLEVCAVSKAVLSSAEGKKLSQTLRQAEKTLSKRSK

[9] = target: T4, Tyrosyl-tRNA synthetase, putative (Trypanosoma cruzi (strain CL Brener)); experiment: Trypanosoma cruzi tyrosyl tRNA synthetase (TcYRS) SOP; type: functional; settings: 30 µM
[10] = target: Chromo domain-containing protein 1 (Saccharomyces cerevisiae (strain ATCC 204508 / S288c) (Baker's yeast)) (UniProt P32657); experiment: ScCHD-1 Enzyme Inhibition Assay; type: functional; settings: 30 µM; further: in the data most compounds retested in dose-response had high values
Chain of Chromo domain-containing protein 1 (Saccharomyces cerevisiae (strain ATCC 204508 / S288c) (Baker's yeast)) (P32657 whole entry, the tested form may be a part): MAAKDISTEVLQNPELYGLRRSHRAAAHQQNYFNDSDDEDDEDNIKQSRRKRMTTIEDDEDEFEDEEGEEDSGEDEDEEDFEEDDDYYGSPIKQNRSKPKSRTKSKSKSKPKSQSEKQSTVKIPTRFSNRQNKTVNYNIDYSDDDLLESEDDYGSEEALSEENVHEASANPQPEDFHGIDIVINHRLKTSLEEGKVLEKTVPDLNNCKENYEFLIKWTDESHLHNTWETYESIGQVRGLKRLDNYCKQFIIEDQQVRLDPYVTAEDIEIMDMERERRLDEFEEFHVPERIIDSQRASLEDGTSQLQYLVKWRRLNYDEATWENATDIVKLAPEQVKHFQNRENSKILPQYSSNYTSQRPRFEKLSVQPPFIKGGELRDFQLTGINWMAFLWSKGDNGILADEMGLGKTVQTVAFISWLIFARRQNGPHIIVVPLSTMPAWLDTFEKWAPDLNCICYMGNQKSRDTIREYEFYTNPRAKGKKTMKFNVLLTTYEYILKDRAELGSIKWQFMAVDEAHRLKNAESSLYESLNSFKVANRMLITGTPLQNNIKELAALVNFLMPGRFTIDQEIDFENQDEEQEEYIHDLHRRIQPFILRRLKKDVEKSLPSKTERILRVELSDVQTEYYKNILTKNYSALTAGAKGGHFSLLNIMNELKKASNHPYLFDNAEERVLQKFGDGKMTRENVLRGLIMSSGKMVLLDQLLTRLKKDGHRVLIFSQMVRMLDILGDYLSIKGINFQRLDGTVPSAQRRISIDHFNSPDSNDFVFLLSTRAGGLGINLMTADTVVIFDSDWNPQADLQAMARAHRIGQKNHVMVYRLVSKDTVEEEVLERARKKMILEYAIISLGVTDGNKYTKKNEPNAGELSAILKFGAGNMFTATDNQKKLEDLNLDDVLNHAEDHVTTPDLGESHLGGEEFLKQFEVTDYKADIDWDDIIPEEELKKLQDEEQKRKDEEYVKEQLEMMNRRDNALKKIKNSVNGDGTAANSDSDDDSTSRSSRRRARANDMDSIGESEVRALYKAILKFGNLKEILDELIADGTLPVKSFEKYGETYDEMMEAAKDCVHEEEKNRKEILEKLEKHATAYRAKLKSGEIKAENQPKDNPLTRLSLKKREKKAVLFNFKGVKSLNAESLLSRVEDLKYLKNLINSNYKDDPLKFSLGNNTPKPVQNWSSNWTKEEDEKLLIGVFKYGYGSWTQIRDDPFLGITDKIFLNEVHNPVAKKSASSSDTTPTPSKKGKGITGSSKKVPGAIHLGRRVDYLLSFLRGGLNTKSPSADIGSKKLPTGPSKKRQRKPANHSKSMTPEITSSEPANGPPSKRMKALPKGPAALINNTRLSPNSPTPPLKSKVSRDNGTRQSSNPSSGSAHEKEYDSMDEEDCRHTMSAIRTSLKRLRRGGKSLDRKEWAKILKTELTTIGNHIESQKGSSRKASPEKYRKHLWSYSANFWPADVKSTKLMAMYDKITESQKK

[11] = target: AMP-activated protein kinase, AMPK (Homo sapiens) (UniProt P54646+O43741+P54619+Q9UGJ0+Q9Y478+Q13131+Q9UGI9); experiment: AMP-dependent Kinase enzyme assay. An in vitro enzyme assay that detects ADP turnover that is directly proportional to AMPK activity. This uses naive AMPK that is activated during the assay with MK-8722; type: functional; settings: 30 µM
[12] = system: N/A; experiment: Trypanosoma cruzi proteasome luciferase counter-screen; type: functional; settings: 9.37 µM

| Structure (SMILES) | Percent Effect [1] [%] | Percent Effect [2] [%] | Percent Effect [3] [%] | Percent Effect [4] [%] | Percent Effect ([5]; 30 µM) [%] | Percent Effect ([5]; 33.3 µM) [%] | Percent Effect [6] | Percent Effect [7] [%] | Percent Effect [8] [%] | Percent Effect [9] [%] | Percent Effect [10] [%] | Percent Effect [11] [%] | Percent Effect [12] |
| --- | --- | --- | --- | --- | --- | --- | --- | --- | --- | --- | --- | --- | --- |
| CCNC(=O)c1ccnc(NCC2COc3cc(OC)ccc3C2)c1 (stereo not given) | -6.93 | 5.41 | 2.93 | -3.78 | 0.54 | -1.05 | 23.6% | 24.8 | 2.66 | 7.32 | -4.55 |  |  |
| Cc1cnc2n1CCN(C)C21CCN(C(=O)CC(C)C)CC1 | -2.76 | 8 | 1.76 | -5.21 |  | -26.3 | 8.38% | -3.36 | -1.04 | 15 | -7.37 | 2.31 |  |
| COc1ccc(-c2ccnc3c2C(=O)CCC3)cc1 | 0.627 | 22.7 | -8.36 | 0.789 |  | 0.885 | 78.1% and 77.9% and 84.4% | 22.2 | 2.12 | 7.5 | -22.2 |  | 54.8% and 45.5% |
| Cc1ccc(NC(=O)C2=CN=S=N2)cc1 | 1.26 | 17.3 | -13.9 | 3.94 |  | 0 | 84.2% and 80.5% and 69% | 21.4 | 4.23 | 10 | -20.4 |  | 45.6% and 45.1% |
| Cc1nc(N)sc1C(=O)N1CCCC(c2nccn2CCCN(C)C)C1 (stereo not given) | -5.86 | 10.8 | 10.2 | 7.47 | 9.19 | -3.15 | 13.2% | 7.55 | 11.2 | 9.76 | 95.1 |  |  |
| COc1ccc(CC(=O)N2CCCC(n3cc(C)cn3)C2)cc1F (stereo not given) | -2.21 | -2.67 | 3.32 | 0.201 |  | 2.66 | 4.16% | 3.46 | 2.63 | 2.56 | -4.37 |  |  |
| Cc1cc(CN(C)C(=O)c2ccc(F)cc2Br)no1 | -3.65 | 10.3 | -16.2 | -5.35 |  | -1.23 | 15.3% | 28.1 | 3.35 | 10.8 | -3.45 |  |  |
| O=S(=O)(c1ccccc1Cl)N1CCc2nc(C3CCNCC3)ncc2C1 | -4.22 | 1.33 | 8.22 | 3.75 |  | -1.33 | 12.2% | 34.8 | 6.35 | 12.5 | -26.2 |  |  |
| CC(C)(C)c1cn2nc(N3CCOC(Cn4cncn4)C3)sc2n1 (stereo not given) | -1.88 | 23.1 | -8.45 | 7.79 |  | -2.46 | 12.4% | 13.8 | 3.35 | 22.9 | -5.11 |  |  |
| O=C(C1CCOC1)N1CC[C@@H](O)[C@@H]1Cc1ccccc1 (stereo not given in full) | -4.39 | -14.3 | -3.29 | -10.1 |  | 3.2 | 6.09% | -3.1 | -28 | -60 | -3.36 |  |  |
| CCCNC(=O)NCc1cccnc1OC | -1.2 | 13.3 | 0.677 | -0.803 |  | 2.66 | 14.2% | 18.8 | 2.63 | 10.3 | -6.38 |  |  |
| Cc1cc(-c2nn(C)c(Cl)c2CN2CCOCC(O)C2)no1 (stereo not given) | -4.83 | 13.5 | 10 | 4.37 |  | 15.7 | 13% | 15.5 | 2.66 | 17.1 | -4.79 |  |  |
| Cc1noc(C)c1C(=O)N1CC[C@H]2C[C@@H](c3ccncn3)O[C@@H]2C1 | -7.73 | 6.49 | 0.544 | -1.46 |  | -2.43 | 11.7% | -4.26 | 5.79 | 15.4 | -2 |  |  |
| Cc1cc(C(=O)NCc2ccnc(N3CCN(C)CC3)c2)c(C)s1 | -2.97 | -28.2 | -3.6 | -0.657 |  | 3.69 | 3.67% | -0.506 | 8.13 | 20.5 | -3.48 |  |  |
| c1csc(CN2CCOCC3(CCN(C4CCOCC4)C3)C2)n1 (stereo not given) | -5.6 | 6.49 | -3.43 | -4.77 |  | -5.67 | 16.9% | -1.84 | 2.63 | -2.56 | -0.251 |  |  |
